TDP1 inh: blocks human tyrosyl-DNA phosphodiesterase 1; Q9NUW8; recombinant TDP1, AlphaScreen DNA substrate cleavage; Potency, µM (top dose mostly 130 µM), inactives show at the top dose activity change, negative = inhibition, most hits filed as inhibitors; actives 0.28% (n = 350,000); AID 485290; also: potency is read from the fitted curve at half-maximal effect; % is scaled to controls: 0 for no effect and ±100 for the full control effect; nearly all actives have a fitted effect of over 40% in size
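AlphaScreen read-out: signal falls as enzyme removes the 3' tyrosine-FITC from a 5'-biotinylated DNA oligo (15 nM, 5 min, RT). Enzyme was E. coli-made recombinant Tdp1 at 1 nM, exposed to compound for 15 min beforehand; beads 10 ug/ml, 10 min.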
Pol kappa inh-1: inhibitors of human DNA polymerase kappa. purified Pol kappa, fluorescent DNA synthesis assay, 10 min. Q9UBT6. actives 0.53% (n = 400,000). Potency, µM (doses to about 107 µM), without a hit: top-dose activity, negative = inhibition, most hits filed as inhibitors; also: potency is read from the fitted curve at half-maximal effect; % is scaled to controls: 0 for no effect and ±100 for the full control effect
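Enzyme at 10 nM met test compounds for 15 min at room temperature. Substrate addition (50 nM final) began the reaction, which was monitored by fluorescence at 0 and 10 min.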
Pol iota inh: blocks human DNA polymerase iota activity; Potency, µM (titrated, usually from 115 µM), without a hit: top-dose activity, negative = inhibition, usual class: inhibitors; Pol iota fluorescent replication assay, 10 min; Q9UNA4; AID 588590; actives 1% (n = 390,000); also: potency is read from the fitted curve at half-maximal effect
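Pol iota at 10 nM preincubated 15 min with compounds at room temperature; reaction started with fluorescent substrate, 50 nM final. Fluorescence read kinetically at 0 and 10 min; buffer-only wells as negative control.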
FEN1 inh-1: blocks human flap endonuclease 1 | P39748 | Recombinant FEN1 flap cleavage, fluorescence, 15 min | Potency, µM (series often up to 114 µM), for inactives: top-dose activity change, negative = inhibition, actives largely listed as inhibitors | actives 0.35% (n = 390,000) | AID 588795; also: potency is read from the fitted curve at half-maximal effect; % is scaled to controls: 0 for no effect and ±100 for the full control effect; nearly all actives have a fitted effect of over 65% in size
Target sequence (P39748 whole entry, looked up): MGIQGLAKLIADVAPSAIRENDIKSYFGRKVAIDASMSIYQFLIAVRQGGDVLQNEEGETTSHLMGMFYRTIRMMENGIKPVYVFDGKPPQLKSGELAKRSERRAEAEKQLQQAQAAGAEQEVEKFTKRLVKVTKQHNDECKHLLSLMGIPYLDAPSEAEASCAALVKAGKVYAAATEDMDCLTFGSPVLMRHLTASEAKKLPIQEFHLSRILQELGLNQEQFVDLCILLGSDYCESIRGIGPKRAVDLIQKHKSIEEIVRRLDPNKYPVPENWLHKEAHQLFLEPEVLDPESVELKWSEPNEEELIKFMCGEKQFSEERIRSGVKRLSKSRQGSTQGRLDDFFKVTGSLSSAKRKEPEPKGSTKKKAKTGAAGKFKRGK
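FEN1 at 10 nM preincubated with compounds 15 min at room temperature, then flap DNA substrate added at 50 nM final. Signal read at 0 and 15 min; concentration-response fitted with four-parameter Hill equation.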
POLB inh: blocks human DNA polymerase beta activity | Potency, µM (highest dose often 114 µM), inactives show at the highest dose activity change, negative = inhibition, usual class: inhibitors | Pol beta primer extension/strand displacement, fluorescence kinetic | actives 1.3% (n = 340,000); also: potency is read from the fitted curve at half-maximal effect; % is scaled to controls: 0 for no effect and ±100 for the full control effect
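Values derive from four-parameter Hill fits of normalized kinetic data: reads at 0 and 10 min following addition of 50 nM substrate to 10 nM Pol beta preincubated 15 min with compound.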
Pol eta inh-1: inhibitors of human DNA polymerase eta | Q9Y253 | actives 1.2% (n = 390,000) | Potency, µM (doses to about 114 µM), for the others: top-dose activity change, negative = inhibition, usual class: inhibitors | AID 588591 | recombinant Pol eta, fluorescent DNA replication assay; also: potency is read from the fitted curve at half-maximal effect; % is scaled to controls: 0 for no effect and ±100 for the full control effect
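Fluorescent replication assay: 50 nM final substrate added after a 15 min room-temperature compound preincubation with 10 nM enzyme. Signal taken at 0 min and again at 10 min.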
GALK inh confirm: galactokinase (human) inhibition, confirmation; shares compounds with Pol eta inh-1; purified GALK, Kinase-Glo ATP depletion luminescence; Potency, µM (doses to about 115 µM), for the others: top-dose activity, negative = inhibition, actives largely listed as inhibitors; actives 70% (n = 150)
Redox cycling: counter-screen for GALK inhibitors: redox cycling H2O2 generation; shares compounds with Pol eta inh-1; Phenol red-HRP H2O2 redox cycling, absorbance 600 nm; Potency, µM (highest dose often 115 µM), for inactives: top-dose activity change, negative = H2O2 signal, hits mostly inhibitors; actives 40% (n = 150); AID 2035
HEK293 tox: reduces HEK-293 cell viability in GALK counter-screen | shares compounds with Pol eta inh-1 | HEK-293 viability, ATP luminescence (CellTiter-Glo), 24/48 h | Potency, µM (highest dose often 46.1 µM), for the others: top-dose activity change, negative = cytotoxicity, actives largely listed as inhibitors | actives 10% (n = 170) | AID 2547; also: potency is read from the fitted curve at half-maximal effect; % is scaled to controls: 0 for no effect and ±100 for the full control effect
Pol kappa inh-2: confirmation of human DNA polymerase kappa inhibitors; shares compounds with Pol eta inh-1; purified Pol-kappa, fluorescent strand-displacement substrate; Potency, µM, hits mostly inhibitors; actives 76% (n = 920); also: potency is read from the fitted curve at half-maximal effect
Pol eta inh-2: Pol eta (human) inhibition, cherry-pick confirmation. shares compounds with Pol eta inh-1. Pol eta primer extension, TAMRA/BHQ fluorescence, 10 min. Potency, µM, most hits filed as inhibitors. actives 64% (n = 2,600). AID 720502; also: potency is read from the fitted curve at half-maximal effect
FEN1 inh-2: confirmation of human FEN1 inhibitors. shares compounds with FEN1 inh-1. FEN1 flap cleavage, TAMRA/BHQ2 fluorogenic DNA substrate. Potency, µM, hits mostly inhibitors. actives 79% (n = 880); also: potency is read from the fitted curve at half-maximal effect; nearly all actives have a fitted effect of over 60% in size
Starred values were filed as active, the others as inactive; ? = inconclusive; . = no result shown; [ ] = remark or other dose. Hits are enriched below; roughly 2.4% of the tested compounds scored in any of these assays. Calls follow the shape of the dose curve; as a rule, active = well fitted curve in the direction sought with a large enough effect; inconclusive = small, poorly fitted or top-dose-only effect, or another doubt; inactive = no such curve, though single readings can be large; an effect the other way counts as inactive or inconclusive.

SMILES | TDP1 inh | Pol kappa inh-1 | Pol iota inh | FEN1 inh-1 | POLB inh | Pol eta inh-1 | Pol eta inh-2 | FEN1 inh-2 | others
COC1C(C)OC(OC2CC(C)(O)Cc3cc4c(c(O)c32)C(=O)c2c(O)cc3c(c2C4=O)OC2OC3(C)C(O)C(N(C)C)C2O)C(OC)C1(C)OC (stereo not drawn) | . | 25.1µM* | ? | 15.8µM* | . | ? | . | 4.78*
COc1ccc(N2C(=O)NC(=O)/C(=C\c3ccc([N+](=O)[O-])s3)C2=O)cc1 | -0.6% | 50.1µM* | ? | ? | ? | 17.8µM* | 26.9* | 9.53*
C#CCO | 6.5% | . | . | . | . | . | . | .
CN1C(=O)C(=Cc2ccc(SC3CCCCC3)o2)C(=O)N(C)C1=O | 0.0% | -26.7% | ? | -0.8% | 22.4µM* | 22.4µM* | . | . | Pol kappa inh-2=?
Cc1cc(/C=C/c2ccnc3ccccc23)ccc1N(CCCl)CCCl | . | -13.6% | ? | -33.0% | . | . | . | .
O=C(Cl)c1ccccc1F | -6.5% | . | . | . | . | . | . | .
CC(C)c1ccc(N2C(=O)NC(=O)/C(=C\C=C\c3ccco3)C2=O)cc1 | 2.5% | 39.8µM* | 8.91µM* | ? | ? | 20µM* | 75.7* | .
COc1ccc(N2C(=O)NC(=O)/C(=C/c3ccc([N+](=O)[O-])s3)C2=O)cc1 | -1.9% | 17.8µM* | 54.2% | ? | ? | 8.91µM* | 30.1* | 19*
O=C(c1cccc2ccccc12)C1CCCN(C2CCC2)C1 (stereo not drawn) | 3.6% | ? | ? | 11.0% | -9.9% | ? | ? | .
Cc1cc(C=C(C#N)C#N)ccc1N1CCCC1 | -5.9% | -15.6% | 89.1µM* | ? | 10.4% | -7.3% | . | 75.7*
CCn1nc(-c2cccs2)nc2c(=O)n(C)c(=O)nc1-2 | 1.9% | -12.4% | -154.3% | 12.7% | 0.7% | 0.794µM* | . | . | GALK inh confirm=0.211µM*;Redox cycling=0.266µM*;HEK293 tox=?
CN(C)c1ccc(/C=C/C=C/c2sc3ccccc3[n+]2C)cc1 | -2.7% | -28.5% | ? | ? | ? | -31.1% | . | .
COc1ccccc1N1C(=O)NC(=O)/C(=C/c2ccc([N+](=O)[O-])s2)C1=O | -5.2% | 39.8µM* | ? | 44.7µM* | ? | 17.8µM* | 37.9* | 10.7*
O=C(/C=C/c1ccccc1)NC(NC(=S)Nc1cccc2cccnc12)C(Cl)(Cl)Cl (stereo not drawn) | 9.2% | ? | . | . | . | . | . | .
CNc1ccc2oc(C[C@H]3O[C@]4(CC[C@H]3C)O[C@H]([C@H](C)C(=O)c3ccc[nH]3)[C@H](C)C[C@H]4C)nc2c1C(=O)O | 26.2%[56.1 µM] | -14.2%[19.4 µM] | . | . | . | . | . | .
N[C@@H](Cc1cc(I)c(O)c(I)c1)C(=O)O | 0.0% | 50.1µM* | 31.6µM* | 7.94µM* | 30.5% | 39.8µM* | 30.1* | 60.1*
COc1ccccc1N1C(=O)NC(=O)/C(=C/c2ccc3c4c(cccc24)CC3)C1=O | 0.0% | -7.0% | 2.4% | 9.7% | -27.3%[57.1 µM] | ? | . | .
CCOc1ccc(N2C(=O)NC(=O)/C(=C\c3cc(OC)c(OC)cc3[N+](=O)[O-])C2=O)cc1 | -11.6% | -17.7% | ? | -4.2% | 16.5% | -4.6% | . | .
O=c1nc(/C=C/c2ccc(Cl)cc2Cl)cc(C(F)(F)F)[nH]1 | 6.0% | -4.6% | ? | -2.3% | -8.4% | 31.6µM* | ? | .
CCC(C)=O | 16.6% | . | . | . | . | . | . | .
NCCc1cc(O)c(O)cc1O | 0.251µM* | 0.708µM* | 1.41µM* | 25.1µM* | . | 56.2µM* | 67.5* | ?
CN1C(=O)C(=Cc2ccc(N3CCCCC3)o2)C(=O)N(C)C1=S | -7.5% | -9.9% | -5.8% | -5.5% | 11.2% | ? | . | .
N#CC(C#N)=Cc1ccc(O)cc1 | 6.9% | -13.8%[60.1 µM] | . | . | . | . | . | .
